# In the library only some 15% were active in any assay of this set; here they are far more common.
# VP16 counter: inhibits Gal4-VP16 luciferase reporter, ROR gamma counter-screen. Drosophila S2 Gal4-VP16 UAS-luciferase, luminescence, 20 h. Potency, µM (titrated, usually from 53.6 µM), for the others: at the top dose activity, negative = inhibition, hits mostly inhibitors. 310,000 tested, 3.5% active. AID 2546;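 further: Gal4-VP16 expression switched on by copper sulfate through the metallothionein promoter; nearly all actives have a fitted effect of over 50% in size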
# ELG1 repair inh: inhibitors of ELG1-dependent DNA repair in HEK293T cells; HEK293T ELG1-luciferase reporter, luminescence, 16 h; DNA damage induced by 5-fluorouridine; Potency, µM (series often up to 46.1 µM), inactives show at the highest dose activity change, negative = inhibition, usual class: inhibitors; 330,000 tested, 2.3% active; AID 504467; further: nearly all actives have a fitted effect of over 55% in size
#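 Luminescence from the luciferase reporter, measured 30 min after ONE-Glo reagent at room temperature, was the read-out. Beforehand, 2,000 cells per well were exposed for 16 hr at 37 °C to 5-fluorouridine together with compound or vehicle.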
# RORgamma inh: inhibitors of mouse ROR gamma transcriptional activity. Potency, µM (highest dose often 53.6 µM), inactives show at the highest dose activity change, negative = inhibition, hits mostly inhibitors. AID 2551. 310,000 tested, 5.4% active. P51450. Drosophila S2 Gal4-RORgamma UAS-luciferase reporter, 20 h; further: nearly all actives have a fitted effect of over 60% in size
#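 In this cell-based reporter format, copper sulfate (700 uM final) drives Gal4–ROR gamma fusion expression from a metallothionein promoter in Drosophila Schneider cells; compounds preincubated 1 hr, reporter read after 20 hr at ambient temperature.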
# TDP1 cell noCPT: qHTS for Inhibitors of human tyrosyl-DNA phosphodiesterase 1 (TDP1): qHTS in cells in absence of CPT | Potency, µM (top dose mostly 46.2 µM), inactives show top-dose activity change, negative = growth inhibition, usual class: inhibitors | 420,000 tested, 15% active | DT40 Tdp1-/- hTDP1 cells, no CPT, ATP luminescence, 48 h; further: nearly all actives have a fitted effect of over 55% in size
#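 DT40 Tdp1-/-;hTDP1 cells, no CPT (DMSO vehicle only), 400 cells/well; compounds pin-transferred; ≥48 hr, 37 °C; CellTiter-Glo 30 min RT dark, luminescence read.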
# ALOX12 inh: blocks human arachidonate 12S-lipoxygenase | Potency, µM (titrated, usually from 108 µM), inactives show at the highest dose activity change, negative = inhibition, most hits filed as inhibitors | 580,000 tested, 1.1% active | P18054 | purified 12hLO, xylenol orange hydroperoxide absorbance
# Target sequence (P18054 whole entry, looked up): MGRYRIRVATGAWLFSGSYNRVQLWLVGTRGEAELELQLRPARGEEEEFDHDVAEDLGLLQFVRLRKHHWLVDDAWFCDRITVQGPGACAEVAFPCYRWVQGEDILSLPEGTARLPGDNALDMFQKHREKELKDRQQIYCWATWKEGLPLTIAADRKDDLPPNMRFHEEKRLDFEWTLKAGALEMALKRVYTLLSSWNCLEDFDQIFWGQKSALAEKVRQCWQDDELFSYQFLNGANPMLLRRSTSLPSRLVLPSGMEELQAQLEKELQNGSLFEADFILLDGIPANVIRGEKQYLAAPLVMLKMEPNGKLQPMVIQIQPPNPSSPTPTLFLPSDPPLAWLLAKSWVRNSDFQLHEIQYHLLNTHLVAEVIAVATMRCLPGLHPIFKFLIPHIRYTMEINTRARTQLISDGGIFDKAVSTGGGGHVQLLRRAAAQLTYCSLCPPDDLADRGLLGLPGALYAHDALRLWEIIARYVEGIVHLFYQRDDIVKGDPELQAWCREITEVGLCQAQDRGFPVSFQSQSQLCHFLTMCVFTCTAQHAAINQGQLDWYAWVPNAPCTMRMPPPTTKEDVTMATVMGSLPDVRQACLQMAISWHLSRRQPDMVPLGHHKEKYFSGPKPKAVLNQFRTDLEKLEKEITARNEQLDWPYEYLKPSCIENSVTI
#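 Purified human 12hLO (150 nM final) in 25 mM Hepes, 0.01% Triton X-100, pH 7.0 was preincubated 15 min at room temperature with compound. Then 40 uM arachidonic acid was added, 30 min. Hydroperoxide was read by Fe-XO absorbance ratio 573/405 nm.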
# TDP1 cell CPT: growth inhibition of DT40 Tdp1-/-;hTDP1 cells with camptothecin (screen for TDP1 inhibitors); chicken DT40 Tdp1-/-;hTDP1 cells + 20 nM CPT, ATP luminescence, 48 h; Potency, µM (top dose mostly 46.2 µM), for the others: at the top dose activity change, negative = growth inhibition, usual class: inhibitors; 420,000 tested, 12% active; further: nearly all actives have a fitted effect of over 55% in size
#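 Cell growth measured by CellTiter-Glo luminescence after a minimum 48 h, 37 C compound exposure with 20 nM CPT in Tdp1-knockout DT40 cells stably expressing hTDP1, seeded 400/well; qHTS titration format.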
# The depositor's hits bear a star; ? = inconclusive; . = no result shown; [ ] = remark or other dose. The call rests on the fitted dose curve; in most records, active means well fitted curve in the direction sought with a large enough effect; inconclusive means small, poorly fitted or top-dose-only effect, or another doubt; inactive means no such curve, though single readings can be large; an effect the other way counts as inactive or inconclusive. On the % scale 0 is the no-effect control and ±100 the full control effect; potency means the concentration at half of the fitted maximal effect.
SMILES,VP16 counter,ELG1 repair inh,RORgamma inh,TDP1 cell noCPT,ALOX12 inh,TDP1 cell CPT
Cc1ccc(NC(=O)CN(C)C(=O)C(C)N2CCCC(C(F)(F)F)C2)cc1 (configuration not stated),.,.,.,.,-7%,.
CSc1cccc(NC(=O)CSc2nnc(C(C)N3C(=O)COc4ccccc43)n2C)c1 (configuration not stated),.,.,.,.,-11%,.
CCOC(=O)c1cc(CC)sc1NC(=O)Cn1nnc(-c2ccccc2)n1,.,.,.,.,3%,.
COc1nc(NCCc2ccc(OC)c(OC)c2)nc(Nc2ccccc2)n1,14%,?,?,?,?,15µM*
CC(C)c1nc(-c2ccc(OC3CCN(C(=O)c4n[nH]c5ccccc45)C3)cc2)no1 (configuration not stated),.,.,.,.,7%,.
Cc1ccc(CN2CCc3c(cc(C(=O)N4CCCN(C)CC4)n3C)C2)cc1,.,.,.,.,36%,.
CCn1cc(C(=O)N2CCc3ccccc32)c(=O)c2cc(S(=O)(=O)N3CC(C)CC(C)C3)ccc21 (configuration not stated),0%,?,36%,?,-10%,15µM*
C[C@H](O)C#Cc1cnc2c(c1)C(=O)N([C@H](C)CO)C[C@@H](C)[C@H](CN(C)C(=O)Nc1ccc(C(F)(F)F)cc1)O2,.,.,.,7.3µM*,-21%,12µM*
O=C(NCCc1ccc2c(c1)OCCO2)c1ccc(NC(=O)c2ccco2)cc1,.,.,.,.,11%,.
CN(C(=O)CN1CCOCC1)C1CCc2nn(C)c(=O)n2CC1 (configuration not stated),.,.,.,.,4%,.
CCOc1ccc(C2SCC(=O)N2c2c(C)n(C)n(-c3ccccc3)c2=O)cc1 (configuration not stated),-2%,3%,-4%,-2%,0%,7%
Cc1cc(C)c2oc(C(=O)N(Cc3ccc(Cl)cc3)C3CCS(=O)(=O)C3)cc(=O)c2c1 (configuration not stated),.,.,.,.,-31%,.
CCc1cc(C(=O)c2ccc(Br)cc2)c(NC(=O)CN(CC)CC)s1,11µM*,-26%,6.3µM*,-24%,26%,?
CCCCOc1ccc2c(C)c(CC(C)C)c(=O)oc2c1,.,.,.,.,7%,.
CCSc1oc(-c2ccc(C)cc2)nc1S(=O)(=O)c1ccccc1,.,.,.,.,32µM*,.
Cc1cccc2c(=O)c(-c3ccccc3)c(N)oc12,.,.,.,.,22%,.
Cc1ccc(C2Cn3nnc(C(=O)N4CCC(C(=O)NCc5ccncc5)CC4)c3CO2)cc1 (configuration not stated),.,.,.,.,2%,.
CC(NC(=S)NC1CCCCC1)C(c1cccs1)N1CCOCC1 (configuration not stated),?,-2%,8.9µM*,?,95%,?
O=C(NCc1ccco1)c1sc(=S)n2c1[nH]c(=O)c1ccccc12,-10%,-4%,-5%,?,16µM*,-21%
O=C(Nc1ccc(F)cc1)C(CCc1ccccc1)N1CCN(c2cccc(C(F)(F)F)n2)CC1 (configuration not stated),.,.,.,?,-14%,18µM*
COc1ccc(C(=O)NC2CCN(C(=O)N3CC4CC(C3)[C@H]3CCCC(=O)N3C4)CC2)cc1 (some centres not stated),.,.,.,.,52%,.
CCC(/C=C/C(C)C1CCC2C3CC=C4CC(O)CC[C@@]4(C)C3CC[C@@]12C)C(C)C (some centres not stated),1%,.,-4%,-1%,.,-18%
CCN(CC)C(=O)[C@H]1CC(CC(=O)NCc2cccc(C(F)(F)F)c2)C(=O)N2CCc3c([nH]c4ccccc34)[C@]12C (some centres not stated),.,-17%,.,21µM*,2%,15µM*
CCc1ccc(CN(C)C(C)C(=O)NCc2ccccc2)cc1 (configuration not stated),-2%,-14%,35%,7.3µM*,0%,?
Cc1c(C(=O)N(C)c2cccc(C(F)(F)F)c2)sc2nc3n(c(=O)c12)CCCCC3,.,.,.,15µM*,-26%,?
SMILES,VP16 counter,ELG1 repair inh,RORgamma inh,TDP1 cell noCPT,ALOX12 inh,TDP1 cell CPT
CCCCC(=O)Nc1cccc(NC(=S)NC(C)=O)c1,1%,-9%,19%,-26%,-12%,-3%
O=C(/C=C/c1ccccc1)Nc1ccc2c(c1)CCC2,.,.,.,.,-6%,.
Cc1cccnc1NC(=O)c1ccc2c(c1)OCCO2,.,?,.,-9%,8%,1%
CN1C(=O)CCC2(CNC(=O)c3n[nH]c4ccccc34)CCC=C12 (configuration not stated),.,.,.,.,26%,.
CC(C)(C)C(=O)N1CCN(c2nc3ccc(Cl)cc3s2)CC1,-4%,?,36%,23µM*,.,?
COc1ccc(Nc2nc3ccccc3c3nnc(C)n23)cc1Cl,.,.,.,6.5µM*,3.2µM*,10µM*
CCN(CC)CCn1c(NCc2ccco2)nc2ccccc21,2%,-14%,-30%,-13%,?,-17%
COc1cccc(C(=O)N2CC(=O)N(c3ccc(C)cc3)CC2C)c1OC (configuration not stated),.,.,.,.,26%,.
CCOC(=O)c1c(C)[nH]c(C(=O)OC)c1CCC(=O)OC,-1%,3%,15%,?,4%,?
N#C/C(=C(/O)COC(=O)CCc1ccc(S(=O)(=O)N2CCOCC2)cc1)c1nc2ccccc2[nH]1,20µM*,-9%,8.9µM*,13µM*,0%,16µM*
O=C(NCC(c1cccnc1)N1CCOCC1)C1CCCCC1 (configuration not stated),-6%,2%,-7%,-5%,29%,17%
COc1cccc(C2c3c(-c4ccccc4O)n[nH]c3C(=O)N2CCc2ccc(OC)c(OC)c2)c1 (configuration not stated),.,.,.,18µM*,0%,15µM*
CCn1c(=O)cc(SCC(=O)NCc2ccc(C)cc2)c2ccccc21,3%,-6%,-8%,26µM*,-18%,?
COc1ccc(S(=O)(=O)N(C)C[C@H]2Oc3ccc(NC(=O)Nc4ccc5c(c4)OCO5)cc3CC(=O)N([C@@H](C)CO)C[C@@H]2C)cc1,.,-18%,.,?,-3%,?
COc1ccc(C(=O)N2CCC(C(NC(=O)c3ccccc3Cl)C(=O)N3CCCCC3)CC2)cc1 (configuration not stated),.,.,.,.,28%,.
COc1ccc(CCNC(=O)C2CCN(S(=O)(=O)c3cccc4nsnc34)CC2)cc1OC,-2%,-1%,17%,?,0%,-26%
CSc1ccc(NC(=O)c2sccc2C)cc1,.,.,.,.,4%,.
CC(=O)C1=C(O)C(=O)N(Cc2ccccc2)C1c1ccco1 (configuration not stated),5%,2%,-15%,2%,-14%,4%
Cc1ccc(S(=O)(=O)C2C(=O)N(C)C3(C)CC2c2ccccc2O3)cc1 (configuration not stated),9%,-1%,?,16µM*,-15%,-24%
CCOC(=O)c1ccccc1NC(=O)C1CCN(c2ncnc3sc(C)c(C)c23)CC1,.,?,.,?,.,23µM*
CCOCCCNc1nc(=S)[nH]c2cc(OC)c(OC)cc12,-13%,?,?,-23%,-23%,-7%
O=C(c1ccc2c(c1)OCO2)N1CCc2nn(Cc3ccccc3)c(=O)n2CC1,.,.,.,.,16%,.

# Screening results as filed in PubChem BioAssay.
